# Assay results reported in ChEMBL document CHEMBL1961873, “Compounds: GSK PKIS; Assays: Nanosyn kinase panel” (2012).
# Assays:
# [1] = target: T1, Ephrin type-B receptor 2 (Homo sapiens) (UniProt P29323); conditions: at 1 µM
# T1 sequence (whole entry): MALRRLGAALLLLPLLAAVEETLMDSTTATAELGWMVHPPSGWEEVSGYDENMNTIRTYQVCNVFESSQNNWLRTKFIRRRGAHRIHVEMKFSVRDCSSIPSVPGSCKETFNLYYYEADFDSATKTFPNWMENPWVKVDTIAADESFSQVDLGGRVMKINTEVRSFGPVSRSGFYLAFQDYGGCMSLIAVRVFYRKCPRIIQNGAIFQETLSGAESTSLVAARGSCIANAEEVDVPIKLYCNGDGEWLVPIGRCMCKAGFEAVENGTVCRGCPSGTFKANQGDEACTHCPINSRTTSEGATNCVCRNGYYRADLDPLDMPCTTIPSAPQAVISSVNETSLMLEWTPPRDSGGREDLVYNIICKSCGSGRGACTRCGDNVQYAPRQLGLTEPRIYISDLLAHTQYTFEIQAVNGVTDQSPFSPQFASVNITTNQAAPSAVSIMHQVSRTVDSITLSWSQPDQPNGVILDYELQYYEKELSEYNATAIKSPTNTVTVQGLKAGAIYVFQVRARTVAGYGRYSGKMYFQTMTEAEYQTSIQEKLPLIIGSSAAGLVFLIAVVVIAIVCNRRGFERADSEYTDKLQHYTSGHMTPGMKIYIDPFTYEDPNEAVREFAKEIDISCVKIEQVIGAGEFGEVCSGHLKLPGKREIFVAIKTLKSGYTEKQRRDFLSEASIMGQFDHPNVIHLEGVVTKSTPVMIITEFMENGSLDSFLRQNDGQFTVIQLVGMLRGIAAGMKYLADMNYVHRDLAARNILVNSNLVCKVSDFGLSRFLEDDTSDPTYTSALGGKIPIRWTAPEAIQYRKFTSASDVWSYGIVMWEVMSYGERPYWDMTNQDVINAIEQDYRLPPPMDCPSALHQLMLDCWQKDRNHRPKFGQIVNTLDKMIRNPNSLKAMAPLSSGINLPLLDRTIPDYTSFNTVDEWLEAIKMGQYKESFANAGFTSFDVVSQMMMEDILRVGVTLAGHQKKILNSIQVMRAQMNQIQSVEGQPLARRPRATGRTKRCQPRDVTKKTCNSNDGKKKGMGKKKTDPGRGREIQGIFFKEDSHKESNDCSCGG
# [2] = target: T2, Ephrin type-B receptor 3 (Homo sapiens) (UniProt P54753); conditions: at 0.1 µM
# T2 sequence (whole entry): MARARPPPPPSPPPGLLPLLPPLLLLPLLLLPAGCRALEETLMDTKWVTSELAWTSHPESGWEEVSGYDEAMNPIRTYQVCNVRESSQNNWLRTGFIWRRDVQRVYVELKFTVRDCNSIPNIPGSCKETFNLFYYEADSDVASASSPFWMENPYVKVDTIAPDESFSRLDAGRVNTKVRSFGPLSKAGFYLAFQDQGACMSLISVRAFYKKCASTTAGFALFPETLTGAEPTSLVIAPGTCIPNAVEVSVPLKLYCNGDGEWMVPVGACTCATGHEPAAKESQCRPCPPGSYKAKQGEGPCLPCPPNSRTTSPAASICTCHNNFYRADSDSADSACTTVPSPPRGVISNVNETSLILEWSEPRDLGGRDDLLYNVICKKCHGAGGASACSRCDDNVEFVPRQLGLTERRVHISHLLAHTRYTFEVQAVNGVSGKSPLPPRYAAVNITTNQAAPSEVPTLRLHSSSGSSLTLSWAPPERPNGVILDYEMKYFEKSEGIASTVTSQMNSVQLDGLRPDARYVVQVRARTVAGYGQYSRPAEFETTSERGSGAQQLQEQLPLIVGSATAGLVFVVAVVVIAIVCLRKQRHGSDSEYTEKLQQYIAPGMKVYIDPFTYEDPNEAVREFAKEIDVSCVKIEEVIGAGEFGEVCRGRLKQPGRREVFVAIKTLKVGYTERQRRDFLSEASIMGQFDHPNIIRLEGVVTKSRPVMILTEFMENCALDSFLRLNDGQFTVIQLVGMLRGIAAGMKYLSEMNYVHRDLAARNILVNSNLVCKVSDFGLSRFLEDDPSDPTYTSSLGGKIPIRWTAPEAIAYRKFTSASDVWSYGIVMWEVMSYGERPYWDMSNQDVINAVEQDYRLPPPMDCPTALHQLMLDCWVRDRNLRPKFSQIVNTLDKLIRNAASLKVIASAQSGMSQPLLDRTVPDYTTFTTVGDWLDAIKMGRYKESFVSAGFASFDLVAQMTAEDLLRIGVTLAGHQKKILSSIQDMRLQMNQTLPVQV
# [3] = target: T2, Ephrin type-B receptor 3 (Homo sapiens); conditions: at 1 µM
# [4] = target: T3, Ephrin type-B receptor 4 (Homo sapiens) (UniProt P54760); conditions: at 0.1 µM
# T3 sequence (whole entry): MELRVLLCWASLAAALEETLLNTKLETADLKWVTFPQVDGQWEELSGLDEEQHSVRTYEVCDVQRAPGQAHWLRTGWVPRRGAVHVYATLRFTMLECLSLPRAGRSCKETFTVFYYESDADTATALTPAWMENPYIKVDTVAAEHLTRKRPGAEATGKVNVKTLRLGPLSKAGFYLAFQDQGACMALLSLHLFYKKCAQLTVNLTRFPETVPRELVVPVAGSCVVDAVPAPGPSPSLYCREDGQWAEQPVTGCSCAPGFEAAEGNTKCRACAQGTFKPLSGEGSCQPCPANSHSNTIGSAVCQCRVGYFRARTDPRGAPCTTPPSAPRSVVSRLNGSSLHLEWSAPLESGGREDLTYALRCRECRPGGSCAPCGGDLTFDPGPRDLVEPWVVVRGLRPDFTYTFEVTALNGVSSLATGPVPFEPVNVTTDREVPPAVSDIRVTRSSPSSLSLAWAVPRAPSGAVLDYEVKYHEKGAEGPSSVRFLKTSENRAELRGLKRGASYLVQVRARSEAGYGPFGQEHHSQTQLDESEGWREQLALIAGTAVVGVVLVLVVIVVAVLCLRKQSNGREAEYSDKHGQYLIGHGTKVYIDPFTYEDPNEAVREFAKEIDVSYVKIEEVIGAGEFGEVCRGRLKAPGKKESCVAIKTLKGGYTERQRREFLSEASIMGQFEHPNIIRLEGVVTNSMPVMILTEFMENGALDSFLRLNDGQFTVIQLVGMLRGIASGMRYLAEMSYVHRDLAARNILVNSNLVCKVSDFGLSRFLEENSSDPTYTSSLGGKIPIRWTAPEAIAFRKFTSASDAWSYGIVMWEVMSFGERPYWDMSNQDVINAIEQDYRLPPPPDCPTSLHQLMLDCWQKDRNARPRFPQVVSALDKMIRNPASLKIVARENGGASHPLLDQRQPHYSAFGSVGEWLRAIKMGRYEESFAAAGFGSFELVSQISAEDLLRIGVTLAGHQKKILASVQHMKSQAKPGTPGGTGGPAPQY
# [5] = target: T3, Ephrin type-B receptor 4 (Homo sapiens); conditions: at 1 µM
# [6] = target: Receptor tyrosine-protein kinase erbB-2 (Homo sapiens) (UniProt P04626); conditions: at 0.1 µM
# Chain of Receptor tyrosine-protein kinase erbB-2 (Homo sapiens) (P04626 whole entry): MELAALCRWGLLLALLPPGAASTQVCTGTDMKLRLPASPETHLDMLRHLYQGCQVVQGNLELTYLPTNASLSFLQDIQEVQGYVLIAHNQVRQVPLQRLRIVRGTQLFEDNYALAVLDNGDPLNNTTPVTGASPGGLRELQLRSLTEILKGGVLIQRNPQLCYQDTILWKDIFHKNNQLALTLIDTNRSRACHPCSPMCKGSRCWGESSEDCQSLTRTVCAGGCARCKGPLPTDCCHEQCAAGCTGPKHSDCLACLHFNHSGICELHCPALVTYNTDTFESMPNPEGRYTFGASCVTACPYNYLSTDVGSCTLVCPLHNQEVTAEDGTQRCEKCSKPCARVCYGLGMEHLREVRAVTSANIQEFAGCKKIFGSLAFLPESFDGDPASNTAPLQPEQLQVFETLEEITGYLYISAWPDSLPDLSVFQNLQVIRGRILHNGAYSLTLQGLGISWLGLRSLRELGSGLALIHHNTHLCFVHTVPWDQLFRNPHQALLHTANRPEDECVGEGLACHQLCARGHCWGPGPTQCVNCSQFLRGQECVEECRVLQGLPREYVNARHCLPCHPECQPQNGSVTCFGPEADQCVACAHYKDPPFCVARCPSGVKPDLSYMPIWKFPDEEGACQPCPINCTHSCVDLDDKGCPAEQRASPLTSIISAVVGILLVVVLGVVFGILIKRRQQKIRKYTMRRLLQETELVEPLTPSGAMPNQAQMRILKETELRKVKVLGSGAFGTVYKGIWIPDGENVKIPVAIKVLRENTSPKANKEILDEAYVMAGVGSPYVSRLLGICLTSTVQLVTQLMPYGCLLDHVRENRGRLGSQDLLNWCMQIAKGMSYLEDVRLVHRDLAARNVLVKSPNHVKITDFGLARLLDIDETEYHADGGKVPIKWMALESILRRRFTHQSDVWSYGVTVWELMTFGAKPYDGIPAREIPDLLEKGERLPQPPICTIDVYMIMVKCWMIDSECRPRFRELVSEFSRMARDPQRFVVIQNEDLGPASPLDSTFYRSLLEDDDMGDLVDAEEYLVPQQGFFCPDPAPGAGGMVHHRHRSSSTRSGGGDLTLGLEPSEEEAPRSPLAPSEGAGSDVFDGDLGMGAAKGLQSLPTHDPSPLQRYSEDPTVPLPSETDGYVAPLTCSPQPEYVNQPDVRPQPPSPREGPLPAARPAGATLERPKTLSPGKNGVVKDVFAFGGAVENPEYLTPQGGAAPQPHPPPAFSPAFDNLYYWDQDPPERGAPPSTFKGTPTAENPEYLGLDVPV
# [7] = target: Receptor tyrosine-protein kinase erbB-2 (Homo sapiens) (UniProt P04626); conditions: at 1 µM
# [8] = target: Receptor tyrosine-protein kinase erbB-4 (Homo sapiens) (UniProt Q15303); conditions: at 0.1 µM
# [9] = target: Receptor tyrosine-protein kinase erbB-4 (Homo sapiens) (UniProt Q15303); conditions: at 1 µM
# [10] = target: Tyrosine-protein kinase Fer (Homo sapiens) (UniProt P16591); conditions: at 0.1 µM
# Chain of Tyrosine-protein kinase Fer (Homo sapiens) (P16591 whole entry, looked up): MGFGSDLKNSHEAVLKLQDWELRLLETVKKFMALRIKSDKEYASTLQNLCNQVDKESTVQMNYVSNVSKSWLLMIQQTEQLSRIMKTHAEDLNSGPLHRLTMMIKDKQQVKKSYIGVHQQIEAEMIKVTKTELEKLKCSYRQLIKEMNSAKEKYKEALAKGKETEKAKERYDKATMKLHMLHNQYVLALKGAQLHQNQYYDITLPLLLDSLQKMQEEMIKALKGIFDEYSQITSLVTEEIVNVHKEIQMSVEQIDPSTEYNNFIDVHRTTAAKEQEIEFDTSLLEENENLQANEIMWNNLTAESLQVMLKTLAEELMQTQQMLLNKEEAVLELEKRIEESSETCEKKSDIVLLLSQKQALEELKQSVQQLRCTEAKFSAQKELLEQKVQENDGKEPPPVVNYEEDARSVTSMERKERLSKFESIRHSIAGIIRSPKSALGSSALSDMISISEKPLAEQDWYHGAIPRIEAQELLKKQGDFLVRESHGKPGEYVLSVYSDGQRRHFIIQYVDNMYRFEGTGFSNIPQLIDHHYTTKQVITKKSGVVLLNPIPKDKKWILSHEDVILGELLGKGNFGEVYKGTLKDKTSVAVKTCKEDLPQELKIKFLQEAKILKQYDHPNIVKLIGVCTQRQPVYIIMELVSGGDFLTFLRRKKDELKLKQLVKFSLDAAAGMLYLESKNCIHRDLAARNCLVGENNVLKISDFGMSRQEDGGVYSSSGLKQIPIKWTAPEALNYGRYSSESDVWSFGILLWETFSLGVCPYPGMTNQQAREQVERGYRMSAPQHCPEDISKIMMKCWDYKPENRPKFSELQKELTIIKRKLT
# [11] = target: Tyrosine-protein kinase Fer (Homo sapiens) (UniProt P16591); conditions: at 1 µM
# [12] = target: Tyrosine-protein kinase Fes/Fps (Homo sapiens) (UniProt P07332); conditions: at 0.1 µM
# Chain of Tyrosine-protein kinase Fes/Fps (Homo sapiens) (P07332 whole entry): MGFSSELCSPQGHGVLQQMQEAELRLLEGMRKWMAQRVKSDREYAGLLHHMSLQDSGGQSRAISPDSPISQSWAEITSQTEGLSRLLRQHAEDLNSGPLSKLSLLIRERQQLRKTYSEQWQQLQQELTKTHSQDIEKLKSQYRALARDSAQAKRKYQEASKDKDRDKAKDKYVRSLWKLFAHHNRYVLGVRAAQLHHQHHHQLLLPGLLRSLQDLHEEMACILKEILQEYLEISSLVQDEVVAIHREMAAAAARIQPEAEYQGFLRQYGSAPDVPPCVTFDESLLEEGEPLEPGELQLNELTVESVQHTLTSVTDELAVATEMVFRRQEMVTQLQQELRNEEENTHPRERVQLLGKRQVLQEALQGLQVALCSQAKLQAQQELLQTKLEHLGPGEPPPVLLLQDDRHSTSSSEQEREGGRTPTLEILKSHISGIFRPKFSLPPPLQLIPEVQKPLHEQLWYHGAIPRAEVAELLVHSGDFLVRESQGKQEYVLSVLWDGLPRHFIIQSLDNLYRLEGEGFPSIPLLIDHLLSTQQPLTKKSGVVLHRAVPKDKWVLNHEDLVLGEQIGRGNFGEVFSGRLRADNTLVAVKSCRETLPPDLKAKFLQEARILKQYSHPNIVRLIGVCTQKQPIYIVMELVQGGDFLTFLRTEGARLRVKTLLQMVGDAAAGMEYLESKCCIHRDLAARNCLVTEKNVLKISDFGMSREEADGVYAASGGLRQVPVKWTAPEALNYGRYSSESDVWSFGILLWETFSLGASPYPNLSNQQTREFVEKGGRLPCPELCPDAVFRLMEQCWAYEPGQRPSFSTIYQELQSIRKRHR
# [13] = target: Tyrosine-protein kinase Fes/Fps (Homo sapiens) (UniProt P07332); conditions: at 1 µM
# [14] = target: Fibroblast growth factor receptor 1 (Homo sapiens) (UniProt P11362); conditions: at 0.1 µM
# Chain of Fibroblast growth factor receptor 1 (Homo sapiens) (P11362 22-822 limits assumed): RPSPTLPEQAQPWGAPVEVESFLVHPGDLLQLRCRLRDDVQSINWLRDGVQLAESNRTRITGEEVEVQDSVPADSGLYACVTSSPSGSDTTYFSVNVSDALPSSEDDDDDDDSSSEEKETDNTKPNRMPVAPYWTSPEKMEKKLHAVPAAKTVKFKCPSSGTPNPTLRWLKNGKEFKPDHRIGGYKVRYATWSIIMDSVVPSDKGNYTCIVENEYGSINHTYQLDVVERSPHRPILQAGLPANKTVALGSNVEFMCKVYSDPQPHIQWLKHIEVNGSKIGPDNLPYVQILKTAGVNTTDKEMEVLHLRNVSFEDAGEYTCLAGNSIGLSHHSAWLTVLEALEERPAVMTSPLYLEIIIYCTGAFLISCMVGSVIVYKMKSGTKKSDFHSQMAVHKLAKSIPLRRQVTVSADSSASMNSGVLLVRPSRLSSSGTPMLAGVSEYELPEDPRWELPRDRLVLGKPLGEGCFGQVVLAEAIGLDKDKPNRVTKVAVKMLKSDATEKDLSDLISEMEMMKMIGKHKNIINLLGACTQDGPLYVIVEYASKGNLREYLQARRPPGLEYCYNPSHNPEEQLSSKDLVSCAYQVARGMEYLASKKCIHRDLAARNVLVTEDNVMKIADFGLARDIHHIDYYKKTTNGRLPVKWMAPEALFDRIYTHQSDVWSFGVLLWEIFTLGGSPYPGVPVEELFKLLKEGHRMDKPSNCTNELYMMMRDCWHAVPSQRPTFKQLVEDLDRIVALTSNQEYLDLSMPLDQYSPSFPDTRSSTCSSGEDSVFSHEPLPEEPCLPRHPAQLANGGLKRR
# [15] = target: Fibroblast growth factor receptor 1 (Homo sapiens) (UniProt P11362); conditions: at 1 µM
# [16] = target: Fibroblast growth factor receptor 2 (Homo sapiens) (UniProt P21802); conditions: at 0.1 µM
# [17] = target: Fibroblast growth factor receptor 2 (Homo sapiens) (UniProt P21802); conditions: at 1 µM
# [18] = target: Fibroblast growth factor receptor 3 (Homo sapiens) (UniProt P22607); conditions: at 0.1 µM
# [19] = target: Fibroblast growth factor receptor 3 (Homo sapiens) (UniProt P22607); conditions: at 1 µM
# [20] = target: Fibroblast growth factor receptor 4 (Homo sapiens) (UniProt P22455); conditions: at 0.1 µM;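 note: values are mean percent inhibition of FGFR4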
# Chain of Fibroblast growth factor receptor 4 (Homo sapiens) (P22455 22-802 limits assumed): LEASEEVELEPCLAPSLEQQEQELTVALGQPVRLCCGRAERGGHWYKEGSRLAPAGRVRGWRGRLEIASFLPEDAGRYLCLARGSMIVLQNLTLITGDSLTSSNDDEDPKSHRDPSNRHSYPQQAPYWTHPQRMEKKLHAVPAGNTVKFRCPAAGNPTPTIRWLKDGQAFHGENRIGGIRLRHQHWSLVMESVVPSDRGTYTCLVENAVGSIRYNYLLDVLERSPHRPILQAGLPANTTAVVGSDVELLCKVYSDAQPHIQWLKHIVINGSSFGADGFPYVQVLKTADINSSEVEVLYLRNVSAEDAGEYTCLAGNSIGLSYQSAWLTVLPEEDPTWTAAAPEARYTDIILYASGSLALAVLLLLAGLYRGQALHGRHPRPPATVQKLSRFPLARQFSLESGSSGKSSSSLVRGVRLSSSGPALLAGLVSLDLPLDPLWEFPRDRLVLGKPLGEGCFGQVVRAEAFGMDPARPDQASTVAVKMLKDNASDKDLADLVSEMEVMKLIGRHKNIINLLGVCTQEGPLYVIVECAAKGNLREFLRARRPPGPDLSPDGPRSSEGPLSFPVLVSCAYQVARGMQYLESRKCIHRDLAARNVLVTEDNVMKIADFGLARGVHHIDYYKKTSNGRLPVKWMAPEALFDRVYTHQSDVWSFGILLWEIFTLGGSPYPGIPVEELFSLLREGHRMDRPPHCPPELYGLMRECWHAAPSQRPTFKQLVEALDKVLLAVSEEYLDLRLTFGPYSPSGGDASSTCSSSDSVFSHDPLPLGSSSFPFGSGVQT
Compound,inhibition [1],inhibition [2],inhibition [3],inhibition [4],inhibition [5],inhibition [6],inhibition [7],inhibition [8],inhibition [9],inhibition [10],inhibition [11],inhibition [12],inhibition [13],inhibition [14],inhibition [15],inhibition [16],inhibition [17],inhibition [18],inhibition [19],inhibition [20]
CN(c1ccc(NC(=O)Nc2ccc(OC(F)(F)F)cc2)cc1)c1ccnc(Nc2cccc(S(N)(=O)=O)c2)n1,54.8%,3.87%,8.25%,1.79%,30.7%,2.39%,4.23%,7.13%,14.5%,12.6%,60.4%,4.7%,21.8%,2.49%,20.3%,16.2%,53.9%,3.87%,23.3%,-0.53%
Nc1nccc(-c2c(-c3ccc(F)cc3)ncn2CCCN2CCOCC2)n1,7.41%,5.73%,3.41%,2.19%,3.04%,4.07%,6.08%,12.4%,31.7%,2.69%,5.14%,3.13%,2.03%,1.48%,1.16%,2.81%,5.14%,4.29%,2.08%,–
CN1CCN(C(=O)c2ccc(NC(=O)Nc3ccc(N(C)c4ccnc(Nc5ccc(CS(C)(=O)=O)cc5)n4)cc3)cc2)CC1,34.3%,2.73%,3.2%,2.21%,11%,0.08%,3.94%,7.39%,17.1%,16.2%,63.9%,7.35%,43.4%,0.94%,4.44%,6.7%,12.8%,4.9%,5.11%,4.73%
C[C@@H](Oc1cc(-n2cnc3ccc(OC[C@@H](O)CO)cc32)sc1C(N)=O)c1ccccc1Cl,-2.42%,-1.05%,-0.83%,-3.41%,-0.4%,0%,0.61%,-3.03%,-1.55%,-1.75%,4.95%,-0.94%,0.05%,-7.07%,0.72%,-1.37%,8.23%,0.92%,6.57%,-1.57%
CN(C)c1cc2c(Nc3ccc4c(cnn4Cc4ccccc4)c3)ncnc2cn1,0.46%,4.69%,1.55%,0.91%,2.11%,53.4%,86.6%,91.1%,94.6%,1.79%,7.22%,2.58%,3.25%,2.28%,4.22%,2.03%,2.51%,4.39%,4.14%,0.85%
NS(=O)(=O)c1ccc(Nc2cc(-c3cccc(O)c3)n[nH]2)cc1,12.4%,8.13%,1.98%,1.74%,4.14%,1.73%,-4.93%,14.3%,14.3%,2.71%,7.21%,3.6%,4.45%,7.55%,14.2%,8.82%,15.9%,9.15%,13.4%,-0.72%
COc1cc2ncn(-c3cc(OCc4ccccc4S(C)(=O)=O)c(C#N)s3)c2cc1OC,36%,5.99%,4.4%,4.74%,17.1%,0.83%,-1.42%,8.79%,8.72%,6.67%,10.3%,2.71%,3.13%,12.1%,19.3%,8.86%,31.6%,9.71%,24.1%,2%
CCCN1CCCC(c2ccc(Nc3nc(Nc4cc(F)ccc4C(N)=O)c4cc[nH]c4n3)c(OC)c2)C1 (centres undefined),15.8%,6.2%,-1.82%,2.18%,4.67%,2.27%,3.37%,36.3%,75%,77.5%,84.4%,61.4%,81.3%,3.11%,3.44%,4.31%,5.74%,5.86%,4.56%,0.72%
O=C1Nc2ccc(-c3cccnc3)cc2C1=Cc1cc(Br)c(O)c(Br)c1,11%,4.6%,2.28%,2.97%,3.11%,-0.94%,4.88%,9.94%,14.9%,8.12%,9.05%,2.71%,2.85%,4.47%,1.74%,3.81%,5.51%,9.43%,8.18%,1.39%
NC(=O)c1sc(-n2cnc3ccccc32)cc1OCc1ccccc1Br,10.9%,4.52%,6.83%,1.58%,3.37%,0.61%,3.64%,3.34%,9.23%,-0.27%,3.22%,2.73%,4.01%,6.09%,6.22%,5.8%,4.79%,5.69%,4.87%,1.18%
CC(C)c1ccc2c(c1)NC(=O)/C2=N/Nc1ccc(S(N)(=O)=O)cc1,3.71%,0.49%,1.76%,1.07%,0.29%,3%,2.17%,1.45%,2.39%,0.16%,1%,0.91%,-0.14%,3.46%,-0.01%,0.48%,5.04%,1.14%,3.91%,2.58%
CCOc1nccc2c1nc(-c1nonc1N)n2CC,13.1%,1.72%,2.82%,2.78%,0.5%,3.01%,9.5%,6.98%,18%,5.59%,6.51%,2.51%,2.14%,4.54%,7.51%,3.59%,10.6%,5%,10.9%,2.6%
NS(=O)(=O)c1cccc(-c2cc3ccncc3cc2OCc2ccccc2)c1,9.74%,6.23%,4.28%,2.45%,2.84%,1.13%,-3.29%,8.81%,9.16%,3.7%,4.16%,4.25%,7.11%,8.63%,10.7%,9.37%,15.6%,8.37%,13%,0.02%
